Hit rate of the full screen: of about 310,000 compounds, about 14,000 (4.5%) showed an effect of 50% or more. The effect is printed as a negative number. The full list was thinned out, with strong results kept by preference.
Molecular target: human ether-à-go-go-related gene (hERG) potassium channel (human, UniProt Q12809)
Test: primary screen, population patch clamp on CHO cells stably expressing hERG; higher = less effect of the substance
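Further: peak tail current of the secondary pulse compared with the same well before compound.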

human ether-à-go-go-related gene (hERG) potassium channel, sequence (Q12809 whole entry, looked up): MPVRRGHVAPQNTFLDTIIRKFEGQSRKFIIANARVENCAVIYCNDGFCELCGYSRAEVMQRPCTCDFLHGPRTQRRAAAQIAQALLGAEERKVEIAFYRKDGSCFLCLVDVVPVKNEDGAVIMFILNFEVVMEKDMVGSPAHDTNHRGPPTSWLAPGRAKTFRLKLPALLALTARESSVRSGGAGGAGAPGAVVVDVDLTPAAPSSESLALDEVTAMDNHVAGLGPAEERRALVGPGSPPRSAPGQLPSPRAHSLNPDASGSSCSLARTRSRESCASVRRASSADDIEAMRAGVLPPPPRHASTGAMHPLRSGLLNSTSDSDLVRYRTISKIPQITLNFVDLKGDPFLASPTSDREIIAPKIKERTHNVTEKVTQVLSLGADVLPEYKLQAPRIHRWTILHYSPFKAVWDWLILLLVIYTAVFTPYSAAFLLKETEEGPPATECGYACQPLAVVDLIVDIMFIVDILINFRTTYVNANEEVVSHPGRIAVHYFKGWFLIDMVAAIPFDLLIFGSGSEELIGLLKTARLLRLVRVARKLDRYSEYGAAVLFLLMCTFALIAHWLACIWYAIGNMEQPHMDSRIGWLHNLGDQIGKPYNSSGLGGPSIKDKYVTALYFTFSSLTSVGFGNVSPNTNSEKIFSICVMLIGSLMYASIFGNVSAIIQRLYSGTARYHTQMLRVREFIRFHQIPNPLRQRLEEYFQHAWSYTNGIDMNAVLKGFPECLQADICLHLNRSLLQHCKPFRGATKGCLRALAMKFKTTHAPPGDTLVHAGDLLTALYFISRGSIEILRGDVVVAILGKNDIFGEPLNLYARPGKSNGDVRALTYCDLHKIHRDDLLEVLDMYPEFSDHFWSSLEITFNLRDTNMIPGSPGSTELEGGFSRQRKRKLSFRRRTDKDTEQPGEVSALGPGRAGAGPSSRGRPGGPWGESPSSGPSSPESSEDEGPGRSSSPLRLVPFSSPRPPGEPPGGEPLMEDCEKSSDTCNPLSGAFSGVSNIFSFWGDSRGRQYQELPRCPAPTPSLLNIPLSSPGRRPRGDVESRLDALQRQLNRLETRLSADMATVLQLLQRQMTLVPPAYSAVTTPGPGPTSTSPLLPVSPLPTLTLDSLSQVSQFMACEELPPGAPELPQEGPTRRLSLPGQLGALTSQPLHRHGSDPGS

Row | Structure (SMILES) | hERG current change (%, negative = inhibition) at 10uM [%]
1 | Cl.N=c1sccn1CC(=O)Nc1cccc(Oc2ccccc2)c1 | -65.5
2 | Cc1ccc(-n2nnnc2SCC(=O)NCCC2=CCCCC2)c(C)c1 | -13.1
3 | Cc1cc(C)nc(/N=C(\N)Nc2ccc(C)c([N+](=O)[O-])c2)n1 | -5.32
4 | CCCCC(=O)NC(c1ccco1)c1c(O)ccc2ccccc12 (stereo not shown) | -2.6
5 | CN(C)CC1CCCCC1OC(=O)c1ccc(Cl)cc1Cl.Cl (stereo not shown) | -56.5
6 | COc1ccc(NC(=O)c2ccccc2C)cc1 | 14.9
7 | Cc1ccc(S(=O)(=O)NC(=O)COc2ccccc2C)c(C)c1 | -21.9
8 | Cl.OCCN1CCN(CC/C=C2/c3ccccc3Sc3ccc(Cl)cc32)CC1 | -68.8
9 | O=C(OCc1ccccc1)/C(=C/c1cccc([N+](=O)[O-])c1)NC(=O)c1ccco1 | -63.3
10 | CCn1c(/C=C/N(C)c2ccccc2)[n+](CC)c2ccc(Cl)cc21.[I-] | -16
11 | O=C1NN(c2cccc(Br)c2)C(=O)/C1=C\c1ccc(O)cc1 | 12
12 | Cl.O[C@@H](c1cc(C(F)(F)F)nc2c(C(F)(F)F)cccc12)[C@H]1CCCCN1 | 6.31
13 | O=C(c1ccc(N2CCN(S(=O)(=O)c3ccccc3)CC2)c([N+](=O)[O-])c1)N1CCOCC1 | -35.1
14 | CC(C)(C)n1nnnc1CN(Cc1cccnc1)Cc1ccccc1Cl | -33
15 | CCN(C1CCS(=O)(=O)C1)S(=O)(=O)c1ccc2ccccc2c1 (stereo not shown) | -10.5
16 | C=CCNC(=O)c1c2c(nc3ccccc13)-c1ccccc1CC2 | -46.4
17 | CCC(=O)N/C(N)=N/c1nc2ccccc2o1 | -10.3
18 | Cc1ccc(Cn2nnc3c(=O)n(CC(=O)c4ccccc4)cnc32)cc1 | -0.591
19 | O=C(c1ccc(F)cc1)N1CCC(C(=O)N2CCN(S(=O)(=O)c3cccc([N+](=O)[O-])c3)CC2)CC1 | -34.5
20 | CC(C)N(CCNS(=O)(=O)c1ccc(Cl)cc1)C(C)C.Cl | -28.1
21 | CC(C)(C)c1nc2c(Br)cc(Br)cc2c(=O)o1 | 18.9
22 | Cc1cccc(N2CCN(CC(=O)N(C3CCCC3)C3CCS(=O)(=O)C3)CC2)c1C (stereo not shown) | -13.3

Row | Structure (SMILES) | hERG current change (%, negative = inhibition) at 10uM [%]
23 | CCNC(=S)N1CCN(c2nc(CC)nc3sc4c(c23)CCCC4)CC1 | -15.4
24 | CCN(C(=O)COC(=O)C1CCN(S(=O)(=O)c2ccc3c(c2)OCCO3)CC1)C1CCCCC1 | -2.31
25 | CCOc1ccc(CN2CCN(CC3CC3)CC2CCO)cc1 (stereo not shown) | -67.1
26 | Cc1ccccc1OC1C(=O)N(CC2CCCO2)C1c1ccc2c(c1)OCO2 (stereo not shown) | -55.8
27 | Cc1cccc(OCCCN2CCCCCC2)c1 | -28.2
28 | CC1CCc2c(sc(NC(=O)CN3CCN(C(=O)c4ccco4)CC3)c2C#N)C1 (stereo not shown) | -41.5
29 | Cn1c(=O)c2c(n(Cc3ccccc3)c1=O)NC(=O)C2CC(=O)O (stereo not shown) | 12.6
30 | COc1ccccc1C(=O)NCCC(=O)N(C)CC(=O)Nc1ccc(Cl)cc1 | -31.9
31 | O=C(CSc1ccccc1)NC(=O)NCc1ccccc1 | 5.87
32 | CSCC[C@H](NC(=O)OC(C)(C)C)c1nnc(SCC(=O)Nc2c(C)cccc2C)o1 | -14.5
33 | CC(C)(CNC(=O)c1cc(Cl)c(O)c(Cl)c1)N1CCCCC1 | 4.69
34 | COC(=O)Cn1c(=NC(=O)c2nc3ccccc3s2)sc2cc(S(N)(=O)=O)ccc21 | 6.74
35 | Br.N=c1n(CC(=O)c2cccc([N+](=O)[O-])c2)c2ccccc2n1Cc1ccccc1 | -17.9
36 | C=CCn1cc(C(=O)c2cc(Br)ccc2O)cc(C#N)c1=O | -17.5
37 | Cc1oc(-c2ccc(Cl)cc2)nc1CS(=O)CC(=O)NCCCN1CCOCC1 (stereo not shown) | -3.95
38 | CCN(CC)CCN(Cc1cc2cc(C)ccc2[nH]c1=O)C(=S)Nc1ccccc1 | -50.6
39 | CC(C)c1ccc(OCCCN2CCCC2)cc1 | -67.1
40 | Cl.Fc1ccccc1COc1ccc(Br)cc1CNCC1CCCO1 (stereo not shown) | -68.3
41 | Cc1ccc(N2CCN(CCc3ccccc3)CC2)cc1 | -36.2
42 | CS(=O)(=O)O.OC(c1cc(C(F)(F)F)nc2c(Cl)cc(Cl)cc12)C1CCCCN1 (stereo not shown) | -23.8
43 | CCOC(=O)c1cnc(SCc2nc(N)nc(Nc3ccccc3OC)n2)nc1N | -2.39
44 | O=C(NC1CCC(O)CC1)c1ccc(-c2ccc(Cl)cc2)o1 (stereo not shown) | -21.8

Row | Structure (SMILES) | hERG current change (%, negative = inhibition) at 10uM [%]
45 | O=C(N/N=C/c1ccc[nH]1)c1ccccc1OCc1ccccc1Cl | -25.5
46 | CCOc1ccc(-n2c(SCC(=O)Nc3cc(C(=O)O)ccc3Cl)nc3ccccc3c2=O)cc1 | 28.8
47 | Cc1ccc(NCc2nnc(SCC(=O)N3CCCCC3)n2CC2CCCO2)c(C)c1 (stereo not shown) | -5.62
48 | COc1ccc(-c2noc(C3CCCN(C(=O)c4ccc(F)cc4)C3)n2)cc1 (stereo not shown) | -35.3
49 | COc1ccc(NC(=O)COC(=O)c2ccccc2SCC(=O)N2CCCC2)cc1 | -53.9
50 | Cc1cccc(N(C)c2cc(C)nc3nc(C)nn23)c1 | -15.8
51 | CC(=O)N1CCN(c2ccc(Nc3nc(C)nc4c3oc3ccccc34)cc2)CC1.Cl | -51.3
52 | Cn1c(=O)oc2cc(S(=O)(=O)CCC(=O)NCCc3ccccc3)ccc21 | 7.46
53 | CCOC(=O)C1CCN(S(=O)(=O)c2cc3c(cc2C)NC(=O)CO3)CC1 | -54.9
54 | COC(=O)CN=Cc1c(C)[nH]n(-c2ccccc2)c1=O | -1.99
55 | Cn1c(-c2cccc3ccccc23)n[nH]c1=S | 21.9
56 | CCOC(=O)c1c(C)[nH]c(C)c1S(=O)(=O)N1CCCCC1 | 15.9
57 | COc1ccc(NC(=O)CN(C)C(=O)c2cccc3ccccc23)cc1 | 3.09
58 | CCOc1ccc(CCNC(=O)c2cccnc2N2CCCC2)cc1OCC | 13.2
59 | C/C(=N\NC(=O)c1nnn(-c2nonc2N)c1-c1cccs1)c1ccc(C)cc1 | -0.452
60 | CC[n+]1c(/C=C/c2ccc(OC(C)=O)c(OC)c2)ccc2ccccc21.[I-] | -4.85
61 | CCOC(=O)N1CCN(C(=O)C2CC(=O)N(c3ccc(OC)cc3)C2c2ccc(OC)cc2)CC1 (stereo not shown) | -13.2
62 | O=C(NC(CC(=O)N1CCN(c2ccccc2O)CC1)c1ccccc1)c1ccccc1Cl (stereo not shown) | -70.6
63 | CNCCOc1ccc(Cl)c(Cl)c1.O=C(O)C(=O)O | 12.8
64 | COC(=O)C1=C(N)N(c2ccccc2C(F)(F)F)C2=C(C(=O)CCC2)C1c1ccc2c(c1)OCO2 (stereo not shown) | 20.5
65 | CN1CCN(S(=O)(=O)c2ccc3c(c2)OCCO3)CC1 | 12.1
66 | COC(=O)c1ccccc1NC(=O)COC(=O)CO/N=C(\C)c1ccc2c(c1)OCO2 | 21

Row | Structure (SMILES) | hERG current change (%, negative = inhibition) at 10uM [%]
67 | C/C=C/c1ccc(OCC(=O)Nc2cc(S(=O)(=O)N3CCOCC3)ccc2N2CCCC2)c(OC)c1 | 3.81
68 | COc1cccc(Nc2nc(-c3sc(N)nc3C)cs2)c1 | -18.2
69 | CC(=O)Nc1ccc(NC(=S)NC(=O)/C=C/c2ccc(Cl)cc2)cc1 | 17.7
70 | OC(CN1CCOCC1)Cn1c2ccccc2c2ccccc21 (stereo not shown) | 2.42
71 | COc1ccc(-n2c(SCC(=O)O)nc3sc4c(c3c2=O)CCCC4)cc1 | 20.3
72 | COc1ccc(CCNCc2ccccc2F)cc1.O=C(O)C(=O)O | -22.8
73 | Cc1nn(Cc2ccccc2)c(Cl)c1C(=O)OCC(=O)NC(=O)NC12CC3CC(CC(C3)C1)C2 | 11.5
74 | O=C(N/N=C/c1cccnc1)c1cc(-c2cccs2)nc2ccccc12 | -20
75 | CCOC(=O)C1CCN(C(=O)c2cccc(C(=O)N3CCC(C(=O)OCC)CC3)c2)CC1 | 4.75
76 | CCCOc1ccc(NC(=O)CC2C(=O)N(CC)C(=S)N2CCCN2CCN(Cc3ccccc3)CC2)cc1 (stereo not shown) | -50.5
77 | O=C(NCCN1CCN(c2cccc(Cl)c2)CC1)Nc1ccccc1 | -35.1
78 | Cc1c(NC(=O)COC(=O)/C=C/c2cccc(Cl)c2)c(=O)n(-c2ccccc2)n1C | -58.7
79 | O=C(Nc1nnc(-c2ccco2)s1)C1CC1 | -10.2
80 | O=C(Nc1ccccc1)N1CCC(c2ccccc2)C1 (stereo not shown) | -4.49
81 | Cc1ccc(NC(=O)c2cccc(C(F)(F)F)c2)cc1NC(=O)c1[nH]cnc1C(N)=O | -1.07
82 | CCCCN(CCCC)CC(O)CN(c1cc([N+](=O)[O-])ccc1OC)S(=O)(=O)c1ccccc1 (stereo not shown) | -67
83 | COc1ccc(C(=O)N2CCN(Cc3ccc(OC)c(OC)c3)CC2)cc1.O=C(O)C(=O)O | 0.702
84 | O=C(O)CCC(=O)N1CCN(c2nc(-c3ccccc3)c3cc(Br)ccc3n2)CC1 | 3.79
85 | CCN1C(=O)N(CC)C2C1N(C(C)=O)C(=O)N2C(C)=O (stereo not shown) | -6.42
